The text below walks through data of PubChem BioAssay (NCATS).

Inconclusive results are not listed. Calls of active or inactive are those of the source. Unless noted, calls follow the shape of the dose curve; as a rule, active = well fitted curve in the direction sought with a large enough effect; inconclusive = small, poorly fitted or top-dose-only effect, or another doubt; inactive = no such curve, though single readings can be large; an effect the other way counts as inactive or inconclusive. A value given as a limit tells only on which side of the number the result lay.

Experiment [1] addresses Lysosomal acid glucosylceramidase (Homo sapiens) (UniProt P04062). Put plainly: Glucocerebrosidase-p2 (AID 348; in the data active = potency below about 10 µM; also: potency is read from the fitted curve at half-maximal effect). To be noted: purified GBA, blue fluorogenic substrate, 40 min. The essentials: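 Compounds titrated from 0.6 nM upwards against 0.2 nM enzyme in pH 5.9 citric acid/KH2PO4, taurocholate, tween-20; blue fluorogenic substrate 80 uM, 40 min room temperature, stopped and read Ex 365/Em 440 for AC50.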

Experiment [2] in a line: AP1 Signaling Pathway (AID 357; active = well fitted curve in either direction with a large enough effect, not every such curve was filed as active; also: % is scaled to controls: 0 for no effect and ±100 for the full control effect). As to conditions: ME-180 AP-1-bla reporter, EGF-induced, beta-lactamase ratio, 5 h; at 7.69 µM (top of the series) unless noted. The essentials:
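AP-1-bla ME-180 cells with beta-lactamase reporter under AP-1 response element, stimulated with EC50 EGF; compounds titrated, 5 hours at 37 degrees Celsius. CCF4 read at 460/530 nm ratio; positive and negative modulators judged by AC50.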

In experiment [3] the target is Cytochrome P450 1A2 (Homo sapiens) (UniProt P05177). Put plainly: p450-cyp1a2 (AID 410; calls by dose curve; also: potency is read from the fitted curve at half-maximal effect). The method in brief:
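Luminescent readout of luciferin formed from Luciferin-ME by human CYP1A2; data normalized against complete inhibition by 57 uM furafylline. Enzyme 20nM, substrate 100uM at Km, 100mM KPO4 buffer, 60 min reaction at room temperature.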

A short description of experiment [4]: NFAT Signaling Pathway (AID 444; active = well fitted curve in either direction with a large enough effect, not every such curve was filed as active;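 also: carbachol stimulus at about its EC50 of 1 µM final; % is scaled to controls: 0 for no effect and ±100 for the full control effect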). As to conditions: Jurkat NFAT-bla M1, carbachol, beta-lactamase ratio, 5 h; at 7.69 µM (top of the series) unless noted. The essentials: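 Read-out: CCF4 FRET ratio (460 nm/530 nm) after 1 h RT dye loading, used for %activity and AC50 from titration series. Cells: Jurkat NFAT-β-lactamase/M1 line, treated with compound plus 1 uM carbachol for 5 h, 37 °C.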

The nature of experiment [5]: Stat Signaling Pathway (AID 446; active = well fitted curve in either direction with a large enough effect, not every such curve was filed as active;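 also: ME-180 cervical cancer cells given 40 pM IL-6 alongside compound; SIE-controlled beta-lactamase reporter measured as 460/530 nm FRET emission ratio; % is scaled to controls: 0 for no effect and ±100 for the full control effect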). As to conditions: ME-180 (cervical carcinoma) SIE beta-lactamase reporter, IL-6 stimulated, 5 h; at 7.69 µM (top of the series) unless noted. The method in brief:
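ME-180 cells carrying a SIE-driven beta-lactamase reporter are stimulated with 40 pM IL-6 for 5 h at 37C in the presence of compound. The 460/530 nm FRET substrate ratio is read after 2.5 h at RT. Data are normalised to 300 pM IL-6 and to 125 nM JAK inhibitor controls.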

The target of experiment [6] is Glucocorticoid receptor (Homo sapiens) (UniProt P04150). Put plainly: GR-EFC Redistribution (AID 451; calls by dose curve; also: potency is read from the fitted curve at half-maximal effect). As to conditions: CHO-K1 GR-EFC translocation, beta-gal luminescence, 2 h. The method in brief: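 Translocation of GR-ED fusion to nuclear EA restores b-gal, read by luminescence after 1 h room-temperature detection. Engineered CHO-K1 biosensor cells, 1,000/well, exposed 2 h at 37 C to titrations up to 46 uM final.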

The target of experiment [7] is Mitogen-activated protein kinase 10 (Mus musculus) (UniProt Q61831). The experiment is described as follows: JNK3 AlphaScreen Assay (AID 530; active = well fitted curve in either direction with a large enough effect, not every such curve was filed as active;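 also: kinase came from lysate of stimulated human HepG2 cells; signal reports phosphorylation of biotinylated GST-cJun 1-79 at Ser73 with 10 µM ATP; % is scaled to controls: 0 for no effect and ±100 for the full control effect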). The essentials:
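Compound titrations were preincubated 15 minutes at room temperature with substrate, antibody and pre-activated JNK3-containing HepG2 lysate. Reactions were started with 10 uM ATP and stopped with EDTA-containing bead buffer for AlphaScreen detection.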
A general note: Bead proximity is the source of the signal in Alpha formats.

In experiment [8] the target is Cytochrome P450 3A4 (Homo sapiens) (UniProt P08684). The experiment is described as follows: qHTS Assay for Activators of Cytochrome P450 3A4 (AID 885). Also: nearly all actives have a fitted effect of over 65% in size. The method in brief: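 Human CYP3A4 (20 nM) with Luciferin-PPXE at 25 uM (its KM) in 200 mM KPO4; 10 min compound preincubation, then NADPH regeneration and 60 min reaction at RT. Luciferin read by luminescence; normalized to 57 uM ketoconazole full inhibition.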

The nature of experiment [9]: qHTS Assay for Lipid Storage Modulators (AID 1519; calls by dose curve). As to conditions: Drosophila S3 cells, BODIPY lipid droplet/cell ratio, laser cytometry, cells loaded with oleic acid; for activity change, negative = inhibition: at 57.5 µM (top of the series). The essentials:
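Cells seeded at 5,000 per well were treated with compounds over a concentration series and loaded with oleic acid (400 uM, as added). Lipid droplet fluorescence (488 nm excitation, 500-530 nm channel) was read by laser-scanning cytometry and normalized to 20 uM Triacsin C.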
(In qHTS, concentration-response curves come from the screen itself.)

A short description of experiment [10]: Primary qHTS for small molecule stabilizers of the endoplasmic reticulum resident proteome: Secreted ER Calcium Modulated Protein (SERCaMP) assay (AID 1508630). Also: % is scaled to controls: 0 for no effect and ±100 for the full control effect. The method in brief: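 GLuc-SERCaMP-expressing SH-SY5Y cells, pretreated 16 h with compound, are challenged with thapsigargin to empty ER calcium stores; after 4 h, coelenterazine is added directly to the medium and luminescence is imaged.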

The target in experiment [11] is Rap guanine nucleotide exchange factor 3 (Homo sapiens) (UniProt O95398). The experiment is described as follows: Confirmatory qHTS for agonist of cAMP-regulated guanine nucleotide exchange factor 3 (EPAC1) (AID 1645881).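 Also: EPAC1 catalysed release of BODIPY-GDP from Rap1B seen as fluorescence loss; 100% = effect of cAMP agonist control; nearly all actives have a fitted effect of over 75% in size.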
Experiment [12] concerns the target Rap guanine nucleotide exchange factor 4 (Homo sapiens) (UniProt Q8WZA2). The experiment is described as follows: Confirmatory qHTS for agonist of cAMP-regulated guanine nucleotide exchange factor 4 (EPAC2) (AID 1645884).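 Also: nucleotide exchange releases bodipy-GDP from Rap1 and this lowers its fluorescence; % is scaled to controls: 0 for no effect and ±100 for the full control effect; nearly all actives have a fitted effect of over 65% in size.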
Experiment [13] shares this target. Put plainly: Confirmatory qHTS for antagonist of cAMP-regulated guanine nucleotide exchange factor 4 (EPAC2) (AID 1645885). Also: nearly all actives have a fitted effect of over 25% in size. Also: potency is read from the fitted curve at half-maximal effect.
Experiment [14] deals with Glucocorticoid receptor (Homo sapiens) (UniProt P04150). Put plainly: GR-GFP Redistribution (AID 450;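 active = compounds whose dose series gives a full or clear partial fitted curve of increased nuclear translocation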; also: potency is read from the fitted curve at half-maximal effect). As to conditions: U2OS GR-GFP nuclear translocation, laser cytometry, 2 h.
The target in experiment [15] is Dual specificity protein kinase CLK4 (Homo sapiens) (UniProt Q9HAZ1). Put plainly: qHTS Assay for Inhibitors of CDC-like Kinase 4 (Kinase-Glo Assay) (AID 1770). Also: % is scaled to controls: 0 for no effect and ±100 for the full control effect; nearly all actives have a fitted effect of over 65% in size. The method in brief: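 Luminescent ATP-depletion read-out (Kinase-Glo) after 4.5 h room-temperature reaction of Clk4 (25 nM final) with RS peptide (100 uM) and ATP (1 uM), pH 7.5 Tris buffer with MgCl2 and DTT.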

Experiment [16] has the same target. The experiment is described as follows: qHTS Assay for Inhibitors of CDC-like Kinase 4 (ADP-Glo Assay) (AID 1771). Also: nearly all actives have a fitted effect of over 70% in size. Also: potency is read from the fitted curve at half-maximal effect. The method in brief: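 Luminescence from ADP-Glo reports ADP produced by 25 nM Clk4 acting on 100 uM RS repeat peptide with 1 uM ATP over 1 hr at room temperature; residual ATP is depleted before ADP is converted to ATP for detection.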
Experiment [17] shares this target. The experiment is described as follows: qHTS Assay for Inhibitors of CDC-like Kinase 4 (ADP-FP Assay) (AID 1795).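 Also: recombinant human CLK4 phosphorylating RS repeat peptide at 1 µM ATP; % is scaled to controls: 0 for no effect and ±100 for the full control effect; nearly all actives have a fitted effect of over 60% in size.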 The essentials:
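Kinase activity was measured as ADP production using Transcreener orange tracer (4 nM) and ADP antibody (1 ug/mL) fluorescence polarization, with ADP calculated from a calibration curve. The 1 h reaction contained 6.25 nM Clk4, 1 uM ATP and 100 uM RS peptide at pH 7.5 with Mg2+.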

Experiment [18] has as its target Ubiquitin carboxyl-terminal hydrolase 1 (Homo sapiens) (UniProt O94782). Put plainly: Inhibitors of USP1/UAF1: Pilot qHTS (AID 504865). Also: nearly all actives have a fitted effect of over 35% in size. Also: potency is read from the fitted curve at half-maximal effect. The method in brief: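 Deubiquitinase activity followed as kinetic rhodamine fluorescence release from 150 nM Ub-Rho. 1 nM USP1/UAF1 with compound, after 15 min room-temperature preincubation, in HEPES pH 7.8 buffer containing TCEP, EDTA, BSA and Tween-20.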

Experiment [19] concerns the target Cytochrome P450 3A4 (Homo sapiens) (UniProt P08684). The experiment is described as follows: qHTS Assay for Inhibitors and Substrates of Cytochrome P450 3A4 (AID 884). Also: potency is read from the fitted curve at half-maximal effect; nearly all actives have a fitted effect of over 50% in size. The essentials:
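20 nM human CYP3A4 with 25 uM Luciferin-PPXE (at KM) in 200 mM KPO4, preincubated 10 min with compound; NADPH regeneration started a 60 min RT reaction. Luciferin detected by luminescence, normalized to 57 uM ketoconazole as full inhibition.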

Where [20] appears, read: measured here: cell count channel max response.
Setting [21] is: measured here: lipid channel max response.

Cytochrome P450 1A2 (Homo sapiens), sequence (P05177 whole entry, looked up): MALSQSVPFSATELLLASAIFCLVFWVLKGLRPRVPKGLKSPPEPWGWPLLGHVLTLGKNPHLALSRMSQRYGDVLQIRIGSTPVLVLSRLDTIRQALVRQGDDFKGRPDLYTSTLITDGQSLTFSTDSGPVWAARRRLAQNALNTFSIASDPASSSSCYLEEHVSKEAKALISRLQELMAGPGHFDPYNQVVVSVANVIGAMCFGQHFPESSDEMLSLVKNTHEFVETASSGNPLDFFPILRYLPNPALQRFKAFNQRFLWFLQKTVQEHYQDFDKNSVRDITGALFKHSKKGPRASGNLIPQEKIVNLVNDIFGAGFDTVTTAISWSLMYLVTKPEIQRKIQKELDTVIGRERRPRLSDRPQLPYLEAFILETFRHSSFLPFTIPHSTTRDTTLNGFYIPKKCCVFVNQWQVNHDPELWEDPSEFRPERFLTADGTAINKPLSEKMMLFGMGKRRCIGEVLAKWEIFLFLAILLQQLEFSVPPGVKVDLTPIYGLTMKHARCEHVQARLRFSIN
Cytochrome P450 3A4 (Homo sapiens), sequence (P08684 whole entry, looked up): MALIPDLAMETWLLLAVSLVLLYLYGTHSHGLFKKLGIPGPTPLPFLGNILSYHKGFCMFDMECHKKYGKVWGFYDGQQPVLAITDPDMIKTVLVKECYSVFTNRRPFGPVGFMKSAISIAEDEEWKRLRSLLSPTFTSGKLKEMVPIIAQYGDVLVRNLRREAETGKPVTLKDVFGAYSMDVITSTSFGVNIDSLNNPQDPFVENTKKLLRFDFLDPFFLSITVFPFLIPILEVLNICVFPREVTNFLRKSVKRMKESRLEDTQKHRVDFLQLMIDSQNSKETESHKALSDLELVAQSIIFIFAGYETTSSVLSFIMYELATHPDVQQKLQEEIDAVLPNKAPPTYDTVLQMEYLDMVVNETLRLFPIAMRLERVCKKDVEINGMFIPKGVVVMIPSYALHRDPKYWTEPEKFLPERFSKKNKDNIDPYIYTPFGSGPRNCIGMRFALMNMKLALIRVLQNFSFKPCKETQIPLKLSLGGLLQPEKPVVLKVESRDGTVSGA
Lysosomal acid glucosylceramidase (Homo sapiens), sequence (P04062 whole entry, looked up): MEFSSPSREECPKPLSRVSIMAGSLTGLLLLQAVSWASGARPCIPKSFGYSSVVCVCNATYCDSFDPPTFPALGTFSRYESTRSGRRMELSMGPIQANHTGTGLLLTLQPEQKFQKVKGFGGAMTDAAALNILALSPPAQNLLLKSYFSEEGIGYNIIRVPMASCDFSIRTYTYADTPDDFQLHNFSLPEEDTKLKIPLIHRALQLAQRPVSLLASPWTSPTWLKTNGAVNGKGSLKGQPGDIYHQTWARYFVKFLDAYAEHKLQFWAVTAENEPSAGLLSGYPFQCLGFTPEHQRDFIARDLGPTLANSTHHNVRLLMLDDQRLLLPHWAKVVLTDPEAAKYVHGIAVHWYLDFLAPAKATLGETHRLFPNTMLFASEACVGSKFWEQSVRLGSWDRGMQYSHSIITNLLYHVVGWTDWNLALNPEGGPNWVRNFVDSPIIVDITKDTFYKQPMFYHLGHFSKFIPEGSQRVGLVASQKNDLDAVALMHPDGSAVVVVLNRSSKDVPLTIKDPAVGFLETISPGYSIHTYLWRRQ
Rap guanine nucleotide exchange factor 4 (Homo sapiens), sequence (Q8WZA2 whole entry, looked up): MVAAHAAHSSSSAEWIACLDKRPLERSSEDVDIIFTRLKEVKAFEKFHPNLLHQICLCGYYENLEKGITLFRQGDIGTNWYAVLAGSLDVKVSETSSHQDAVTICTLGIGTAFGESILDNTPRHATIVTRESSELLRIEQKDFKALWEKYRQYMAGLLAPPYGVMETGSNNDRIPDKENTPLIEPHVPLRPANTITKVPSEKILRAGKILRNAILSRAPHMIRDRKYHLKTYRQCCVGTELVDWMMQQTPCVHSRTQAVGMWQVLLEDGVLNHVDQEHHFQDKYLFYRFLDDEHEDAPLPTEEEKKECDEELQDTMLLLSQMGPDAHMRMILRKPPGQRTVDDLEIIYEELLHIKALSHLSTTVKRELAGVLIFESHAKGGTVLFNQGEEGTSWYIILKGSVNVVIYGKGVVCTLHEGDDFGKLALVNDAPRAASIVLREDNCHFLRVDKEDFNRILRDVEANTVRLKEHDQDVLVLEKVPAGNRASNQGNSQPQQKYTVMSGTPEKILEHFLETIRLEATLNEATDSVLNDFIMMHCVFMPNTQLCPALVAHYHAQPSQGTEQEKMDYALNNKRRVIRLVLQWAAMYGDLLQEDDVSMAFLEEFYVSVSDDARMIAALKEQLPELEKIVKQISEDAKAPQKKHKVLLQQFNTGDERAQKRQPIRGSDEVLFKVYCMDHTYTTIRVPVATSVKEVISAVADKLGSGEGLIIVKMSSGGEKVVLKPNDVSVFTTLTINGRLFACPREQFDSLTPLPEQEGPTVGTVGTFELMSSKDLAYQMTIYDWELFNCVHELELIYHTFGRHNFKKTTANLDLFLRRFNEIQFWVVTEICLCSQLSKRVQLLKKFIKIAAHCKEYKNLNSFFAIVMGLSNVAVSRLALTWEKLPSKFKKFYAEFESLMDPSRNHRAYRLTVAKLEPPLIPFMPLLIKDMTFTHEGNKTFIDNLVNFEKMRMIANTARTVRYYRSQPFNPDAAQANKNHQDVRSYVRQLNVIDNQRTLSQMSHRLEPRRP
Glucocorticoid receptor (Homo sapiens), sequence (P04150 whole entry, looked up, the tested form may be a part): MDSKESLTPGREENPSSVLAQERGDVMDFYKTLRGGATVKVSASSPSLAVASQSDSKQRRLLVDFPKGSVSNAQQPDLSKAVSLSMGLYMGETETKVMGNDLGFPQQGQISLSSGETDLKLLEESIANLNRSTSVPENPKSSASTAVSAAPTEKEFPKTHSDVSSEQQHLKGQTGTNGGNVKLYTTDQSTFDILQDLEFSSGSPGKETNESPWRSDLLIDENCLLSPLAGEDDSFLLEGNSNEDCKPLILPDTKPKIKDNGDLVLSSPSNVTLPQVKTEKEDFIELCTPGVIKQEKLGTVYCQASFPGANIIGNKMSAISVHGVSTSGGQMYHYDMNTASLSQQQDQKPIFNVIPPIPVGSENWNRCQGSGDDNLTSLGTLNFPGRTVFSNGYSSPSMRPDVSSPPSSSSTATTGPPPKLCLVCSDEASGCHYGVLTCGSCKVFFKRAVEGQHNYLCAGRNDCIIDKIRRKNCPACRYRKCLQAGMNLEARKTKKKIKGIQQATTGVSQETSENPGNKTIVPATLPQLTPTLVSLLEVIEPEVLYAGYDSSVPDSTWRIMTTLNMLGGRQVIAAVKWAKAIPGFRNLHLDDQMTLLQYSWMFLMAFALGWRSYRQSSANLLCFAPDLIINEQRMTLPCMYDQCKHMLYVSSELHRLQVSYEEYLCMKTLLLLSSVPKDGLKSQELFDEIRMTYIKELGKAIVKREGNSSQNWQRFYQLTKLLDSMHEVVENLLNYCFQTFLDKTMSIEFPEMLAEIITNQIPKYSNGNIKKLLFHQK
Dual specificity protein kinase CLK4 (Homo sapiens), sequence (Q9HAZ1 whole entry, looked up): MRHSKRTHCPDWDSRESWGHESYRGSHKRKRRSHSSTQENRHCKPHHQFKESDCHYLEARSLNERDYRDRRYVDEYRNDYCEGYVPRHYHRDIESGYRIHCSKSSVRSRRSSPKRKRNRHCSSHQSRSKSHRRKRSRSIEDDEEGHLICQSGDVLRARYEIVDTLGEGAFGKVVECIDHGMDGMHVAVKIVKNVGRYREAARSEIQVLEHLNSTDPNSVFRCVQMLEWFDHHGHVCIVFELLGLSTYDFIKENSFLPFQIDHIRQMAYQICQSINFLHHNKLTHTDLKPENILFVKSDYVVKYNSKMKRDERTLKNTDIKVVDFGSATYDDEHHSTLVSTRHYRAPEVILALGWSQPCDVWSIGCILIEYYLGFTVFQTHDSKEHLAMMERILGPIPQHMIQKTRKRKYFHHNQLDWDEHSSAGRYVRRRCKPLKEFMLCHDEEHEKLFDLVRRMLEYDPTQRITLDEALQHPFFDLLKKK
Ubiquitin carboxyl-terminal hydrolase 1 (Homo sapiens), sequence (O94782 whole entry, looked up): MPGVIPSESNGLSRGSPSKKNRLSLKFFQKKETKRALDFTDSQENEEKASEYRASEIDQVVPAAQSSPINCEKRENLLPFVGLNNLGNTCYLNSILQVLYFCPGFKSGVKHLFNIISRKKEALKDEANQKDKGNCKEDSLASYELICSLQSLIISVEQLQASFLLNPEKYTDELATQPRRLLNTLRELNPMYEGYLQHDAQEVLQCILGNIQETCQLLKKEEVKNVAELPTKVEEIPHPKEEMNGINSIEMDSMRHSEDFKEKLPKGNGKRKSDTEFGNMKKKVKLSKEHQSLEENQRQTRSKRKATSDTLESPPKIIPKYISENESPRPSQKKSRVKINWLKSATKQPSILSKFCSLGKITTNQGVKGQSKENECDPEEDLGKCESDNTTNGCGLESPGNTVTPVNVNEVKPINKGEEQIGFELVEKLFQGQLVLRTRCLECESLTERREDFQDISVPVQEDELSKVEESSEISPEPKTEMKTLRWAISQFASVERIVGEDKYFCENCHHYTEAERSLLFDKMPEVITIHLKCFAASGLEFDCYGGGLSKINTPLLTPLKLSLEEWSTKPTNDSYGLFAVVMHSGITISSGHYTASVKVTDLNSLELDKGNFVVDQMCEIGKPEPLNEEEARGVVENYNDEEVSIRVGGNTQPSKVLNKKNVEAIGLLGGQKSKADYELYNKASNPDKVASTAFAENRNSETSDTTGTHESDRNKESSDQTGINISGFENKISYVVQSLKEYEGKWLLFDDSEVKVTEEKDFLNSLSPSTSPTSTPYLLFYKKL

As for `O=C(Nc1ccccc1)N1CCCC2(CCN(C(=O)c3cc(C(F)(F)F)cc(C(F)(F)F)c3)CC2)C1`, the Potency was > 11.4 µM (inactive) in experiment [1], 31.6 µM (active) in [3], > 46 µM (inactive) in [6] and 44.1 µM (active) in experiment [13]. Also, the figures for the activity change, negative = inhibition in [2], in [4] and in experiment [9] were -28.2% (inactive), 19.5% (inactive) and -0.939% (inactive), respectively. In addition, the activity, negative = inhibition in experiment [5] is -14.9% (inactive). In addition, the compound was called inactive in [7], in [11] and in experiment [12]. In addition, the Potency entry in experiment [8] and in experiment [10] was “inactive” in each case. The figures for the max response in experiment [9] (setting [20]) and in experiment [9] (setting [21]) were 16.6% and 17.1%, respectively.

As for `COc1ccccc1CNc1nc(-c2c(C)noc2C)nc2ccccc12`, the Potency was > 11.4 µM (inactive) in [1]; 0.631 µM (active) in [3]; > 46 µM (inactive) in experiment [14]; > 46 µM (inactive) in experiment [6]; 28.2 µM (active) in [18]; 39.3 µM (active) in experiment [13]. For the same compound, the activity change, negative = inhibition in experiment [2] was 2.62% (inactive); in experiment [9], 7.14% (inactive). The activity, negative = inhibition in experiment [5] was -26.3% (inactive). The outcome in [7], in [11] and in [12] was inactive. Besides, the Potency entry in experiment [8], in experiment [15], in [16], in experiment [17] and in experiment [10] was “inactive” each time. Also, the max response was 14% in experiment [9] (setting [20]) and 19.1% in experiment [9] (setting [21]).

For the compound `CN(C)c1ncc2nc(-c3cccs3)c(=O)n(C[C@H]3CCCO3)c2n1`, the Potency in experiment [1] was > 11.4 µM (inactive); in [3], 1.58 µM (active); in experiment [14], > 9.22 µM (inactive). Further, the activity change, negative = inhibition in experiment [2] was -15.4% (inactive); in experiment [4] it was 12.3% (inactive); in experiment [9], 4.26% (inactive). Besides, in experiment [5], the activity, negative = inhibition is 1.25% (inactive). In experiment [7], the compound was classed as inactive. Also, the Potency entry in experiment [8], in [15], in experiment [16], in experiment [18], in [10] and in [13] was “inactive” throughout. Besides, the figures for the max response in experiment [9] (setting [20]) and in experiment [9] (setting [21]) were 14.9% and 17.7%, respectively.

Take `COc1ccccc1-c1cc(NCc2cccc(C)c2)ncn1`: the Potency in [1] was > 11.4 µM (inactive); in [3], 1.58 µM (active); in experiment [14], > 46 µM (inactive); in experiment [6], > 46 µM (inactive); in experiment [19], 6.31 µM (active); in experiment [16] it was 35.5 µM (active). Moreover, the activity change, negative = inhibition was -9.64% (inactive) in [2], 1.95% (inactive) in experiment [4] and -23.2% (inactive) in [9]. In experiment [5], the activity, negative = inhibition was -2.82% (inactive). For the same compound, the result in [7] was inactive. The Potency result in experiment [8], in [10] and in experiment [13] was “inactive” throughout. In addition, the max response in experiment [9] (setting [20]) was 4.86%; in experiment [9] (setting [21]), -16.7%.

As to `CN(C)c1ncc2nc(-c3ccc(F)cc3)c(=O)n(Cc3cccs3)c2n1`, the Potency was > 11.4 µM (inactive) in experiment [1], 1 µM (active) in experiment [3], > 9.22 µM (inactive) in experiment [14] and > 46 µM (inactive) in [6]. Further, the activity change, negative = inhibition in experiment [2] is 14.3% (inactive); in experiment [4], 5.02% (inactive); in [9], 2.1% (inactive). Further, in [5], the activity, negative = inhibition was -1.13% (inactive). Moreover, the results for the max response in [9] (setting [20]) and in experiment [9] (setting [21]) were 26.1% and 28%, respectively. For the same compound, the Potency result in experiment [15], in [16], in experiment [17], in experiment [18] and in [10] was “inactive” throughout.
